Test results reported in PubChem BioAssay AID1159580 (chemical genetic matrix, 2015).
“And” between values parts separate entries of the source, which are not always exact repeats. Identical values can stand only once. Among all 5,500 compounds or so, about 2,000 (36%) were called active. Another 18% or so got no clear call; they are omitted. No stated cut-off is given here; in the data, active means normalized growth mostly below about 0.91 (no sharp cut-off); inconclusive means no clear call, values can overlap the other calls; inactive means mostly above about 0.92. The list shows a part of the results.

Experiment: chemical genetic growth profiling, strain panel (AID 1159580);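 further: tested at 20 µM; growth read once vehicle control cultures reached saturation at 30 °C; 1 = growth at the plate median or of vehicle wells; lower values mean less growth of the strain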
Details: S. cerevisiae deletion strains, growth OD

Measured: normalized growth

O=C(O)c1cc(O)c(O)c(O)c1
inactive: locus YAL021C, strain ccr4, hits give low values 1.05 | locus YAL026C, strain drs2, hits give low values 1.03 | locus YAL030W, strain snc1, hits give low values 1.02 | locus YBL061C, strain skt5, hits give low values 1.03 | locus YBR009C, strain hhf1, hits give low values 1.02 | locus YBR021W, strain FUR4, hits give low values 1.03 | locus YBR023C, strain chs3, hits give low values 1.04 | locus YBR171W, strain sec66, hits give low values 1.03 | locus YBR229C, strain ROT2, hits give low values 1.03 | locus YBR231C, strain swc5, hits give low values 1.01 | locus YBR279W, strain paf1, hits give low values 1.02 | locus YCL011C, strain gbp2, hits give low values 1.02 | locus YCL016C, strain dcc1, hits give low values 1.04 | locus YCL029C, strain bik1, hits give low values 1.07 | locus YCL069W, strain vba3, hits give low values 1.01 | locus YCR088W, strain abp1, hits give low values 1.02 | locus YDL005C, strain med2, hits give low values 1.02 | locus YDL035C, strain GPR1, hits give low values 1.07 | locus YDL040C, strain nat1, hits give low values 1.02 | locus YDL074C, strain BRE1, hits give low values 1.14 | locus YDL101C, strain DUN1, hits give low values 1.03 | locus YDL185W, strain tfp1, hits give low values 1.03 | locus YDL192W, strain arf1, hits give low values 1.03 | locus YDR001C, strain nth1, hits give low values 1.01 | locus YDR069C, strain doa4, hits give low values 1.01 | locus YDR101C, strain arx1, hits give low values 0.996 | locus YDR137W, strain rgp1, hits give low values 1.13 | locus YDR150W, strain NUM1, hits give low values 1.03 | locus YDR159W, strain sac3, hits give low values 0.987 | locus YDR162C, strain NBP2, hits give low values 1.04 | locus YDR195W, strain ref2 0.996 | locus YDR297W, strain sur2, hits give low values 1.02 | locus YDR318W, strain mcm21, hits give low values 1.04 | locus YDR334W, strain swr1, hits give low values 1.04 | locus YDR335W, strain msn5, hits give low values 1.02 | locus YDR388W, hits give low values 1.02 | locus YDR392W, strain spt3, hits give low values 0.993 | locus YDR502C, strain sam2, hits give low values 1.04 | locus YEL003W, strain gim4, hits give low values 0.996 | locus YEL037C, strain rad23, hits give low values 1.02 | locus YEL061C, strain CIN8 (second series), hits give low values 1.02 | locus YEL061C, strain CIN8, hits give low values 1.03 | locus YER015W, strain faa2, hits give low values 1 | locus YER016W, strain bim1, hits give low values 1.04 | locus YER110C, hits give low values 1.02 | locus YER111C, strain swi4, hits give low values 1.02 | locus YER155C, strain BEM2 (second series), hits give low values 1.08 | locus YER155C, strain BEM2, hits give low values 1.03 | locus YER167W, strain BCK2, hits give low values 1.03 | locus YFR010W, strain ubp6, hits give low values 0.998 | locus YGL078C, strain dbp3, hits give low values 1.03 | locus YGL086W, strain mad1, hits give low values 1.03 | locus YGL167C, strain pmr1, hits give low values 1.02 | locus YGL173C, strain kem1, hits give low values 0.994 | locus YGL227W, strain vid30, hits give low values 1.02 | locus YGL240W, strain doc1, hits give low values 1.01 | locus YGL248W, strain PDE1, hits give low values 1.08 | locus YGL253W, strain hxk2, hits give low values 1.03 | locus YGR078C, strain PAC10, hits give low values 1.04 | locus YGR135W, strain pre9, hits give low values 1.07 | locus YGR252W, strain gcn5, hits give low values 1.07 | locus YHR013C, strain ard1, hits give low values 1.04 | locus YHR027C, strain rpn1, hits give low values 1.01 | locus YHR030C, strain SLT2, hits give low values 0.966 | locus YHR079C, strain IRE1 (second series), hits give low values 1.03 | locus YHR079C, strain IRE1, hits give low values 0.969 | locus YHR094C, strain hxt1, hits give low values 1.02 | locus YHR129C, strain ARP1, hits give low values 1.05 | locus YHR142W, strain chs7, hits give low values 1.03 | locus YHR200W, strain rpn10, hits give low values 1.02 | locus YIL066C, strain RNR3, hits give low values 1.05 | locus YIL073C, strain SPO22, hits give low values 1.23 | locus YIL125W, strain kgd1, hits give low values 1.02 | locus YIR030C, strain dcg1, hits give low values 1.05 | locus YJL092W, strain hpr5, hits give low values 1.03 | locus YJL095W, strain BCK1 (second series), hits give low values 1.03 | locus YJL095W, strain BCK1, hits give low values 1.12 and 0.981 | locus YJL115W, strain asf1, hits give low values 1.02 | locus YJL129C, strain trk1, hits give low values 1.08 | locus YJL134W, strain LCB3, hits give low values 1.03 | locus YJL154C, strain vps35, hits give low values 1.03 | locus YJL164C, strain tpk1, hits give low values 1.01 | locus YJL166W, strain qcr8, hits give low values 1.04 | locus YJL168C, strain set2, hits give low values 1.02 | locus YJL187C, strain SWE1 (second series), hits give low values 1.07
